Measured values as given in PubChem BioAssay AID504621 (Broad Institute, 2011).
About 970 (0.31%) of roughly 310,000 compounds were called active. The full list was thinned out, with actives kept by preference. A number with no mark means an inactive call.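 How the source made its calls: active means every replicate shows inhibition above about 80%, whatever the replicate mean (limit read from the data); inconclusive means mean inhibition reaches the set limit but some replicate falls short; inactive means the rest.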

Assay: reduced ATP signal of yeast carrying P. falciparum Hsp90 – S. cerevisiae, BacTiter-Glo luminescence, single point, set 2, antimalarial PfHsp90 inhibitor project, primary screen (AID 504621);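 further: yeast relying on Plasmodium falciparum Hsp90 in place of its own; 0% = DMSO neutral controls and 100% = 20 µM radicicol positive controls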
Conditions: S. cerevisiae expressing PfHsp90, growth, 48 h, at 9.4 µM, hits give high values, yeast lacking PDR1 and PDR3 efflux regulators

In the case of O=C(/C=C/c1ccc(Cl)c([N+](=O)[O-])c1)c1cccnc1, the inhibition is reported as 104% (active).
For CC(C)OC(=O)c1ccc(NCc2cc(O)ccc2O)cc1Cl, the inhibition was 121% (active).
For Cc1[nH]n(-c2ccc([N+](=O)[O-])cc2)c(=O)c1C=NCCN1CCN(C(=O)c2ccccc2F)CC1, the inhibition was 86.9% (active).
For CC(=NNC(=S)N1CCCCCC1)c1ccccn1, the inhibition was 91.4% (active).

In order of falling inhibition:
1. COc1ccc(CNCCCn2cnc3c(OCc4ccccc4)ncnc32)cc1  21.9%
2. O=C(NCc1ccc2c(c1)OCO2)c1c(-c2ccsc2)sc2ccccc12  20.1%
3. O=C(NN=Cc1ccccc1O)NN=Cc1ccccc1O  15.3%
4. O=C(Nc1cccnc1)c1ccc(Cl)c([N+](=O)[O-])c1  15.1%
5. O=C(/C=C/c1ccc(Cl)c([N+](=O)[O-])c1)c1ccc(O)cc1  12.9%
6. O=C(CN1C(=O)NC2(CCCCCCC2)C1=O)NCc1ccc(F)cc1  12.2%
7. Cc1[nH]n(-c2ccccc2)c(=O)c1N=Nc1ccccc1C(=O)N1CCCCC1  9.24%
8. COc1ccc(C(=O)N(C)Cc2ccc(OC)c(OC)c2OC)cc1S(=O)(=O)N1CCOCC1  5.5%
9. Cc1ccc(S(=O)(=O)N2CCN(C(=O)COC(=O)/C=C/c3cccc(Cl)c3)CC2)c(C)c1  4.86%
10. O=C(Cc1ccc(S(=O)(=O)N2CCOCC2)s1)Nc1ccc(Br)c(C(F)(F)F)c1  0.787%
11. Cc1cccc(-c2oc3ccc(-c4ccc5c(c4)OCO5)cc3c2C#Cc2cncn2C)c1  -2.66%
12. CCOC(=O)CCC(NC(=O)c1ccc(CNc2nc3cc(C(F)(F)F)ccc3nc2C(=O)OCC)cc1)C(=O)OCC (stereo not given)  -2.78%
13. C/C(=N\NC(=O)Cc1ccc(Cl)cc1)c1ccccn1  -4.85%
14. N#CC1=C(N)Oc2cc(N)ccc2C1c1ccccc1 (stereo not given)  -6.35%
15. COc1ccc(C(=O)Nc2cccc(/C=C(/CCC(=O)O)c3nc4ccccc4s3)c2)cc1  -6.48%
16. CC(C)NC(=O)c1ccc(Cl)cc1Cl  -8.78%
17. COC[C@@H]1NS(=O)(=O)c2ccc(Br)cc2O[C@H]1c1ccccc1  -9.7%
18. C=CCNC(=S)N1CCN(CCN=Cc2c(C)[nH]n(-c3ccc([N+](=O)[O-])cc3)c2=O)CC1  -11.1%
19. C/C(=N\NC(=O)c1ccccc1F)c1ccccn1  -13%
20. CC(CN1CCOCC1)OC(=O)c1ccc(Cl)cc1Cl (stereo not given)  -17.2%
21. Oc1[nH]c2ccccc2c1N=Nc1c(F)c(F)c(F)c(F)c1F  -34.3%
